PubChem BioAssay (NCATS)
“And” between values parts separate entries of the source, which are not always exact repeats. Identical values can stand only once. Records with an inconclusive call do not appear. A call without a number means that no potency is given here. The source made the active and inactive calls. Unless noted, the call rests on the fitted dose curve; in most records, active means well fitted curve in the direction sought with a large enough effect; inconclusive means small, poorly fitted or top-dose-only effect, or another doubt; inactive means no such curve, though single readings can be large; an effect the other way counts as inactive or inconclusive.

Assays:
[1] = UWB1.289 Cancer Cell Toxicity qHTS against the NCATS CANVASS Library (AID 1347347); further: nearly all actives have a fitted effect of over 60% in size; further: potency means the concentration at half of the fitted maximal effect
Procedure, shortened: (§1)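 Cells were seeded at 1000 per well, allowed 4 h at 37 degrees C/5% CO2, then pin-treated with an 11-point compound series. After 72 h, viability was read as CellTiter-Glo luminescence following 15min at room temperature.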

[2] = HEK-293 Cancer Cell Toxicity qHTS against the NCATS CANVASS Library (AID 1347355); further: nearly all actives have a fitted effect of over 65% in size; further: potency means the concentration at half of the fitted maximal effect
Procedure, shortened: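 Cells at 1000/well were given compound 4 h after plating in an 11-point series. Viability was read by CellTiter-Glo luminescence after 72 h at 37 degrees C.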

[3] = HPAF-II 18hr Apoptosis Induction qHTS against the NCATS CANVASS Library (AID 1347360)
Procedure, shortened: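 Caspase-Glo 3/7 luminescence (DEVD substrate) after 15 min RT; HPAF-II, 500 cells/well, 18 h compound exposure at 37 degrees C, qHTS series; doxorubicin control 0.1nM - 4uM.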

[4] = qHTS for Antimalaria activity screened against the NCATS CANVASS Library (AID 1347380); further: nearly all actives have a fitted effect of over 40% in size; further: potency means the concentration at half of the fitted maximal effect;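 on activity change, negative = inhibition: Plasmodium falciparum strain Dd2 asexual parasites grown in red blood cells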
Procedure, shortened: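 Red blood cells infected with P. falciparum Dd2 (2.5% hematocrit final, 0.3% parasitemia) were exposed to compounds in an 11-point qHTS series for 72 hr at 37C under 5% O2 and 5% CO2. Lysis buffer with SYBR Green was then added for 18 hr, and fluorescence was read at 485/535 nm.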

[5] = qHTS for Activators of p53 Stress Response Pathway screened against the NCATS CANVASS Library (AID 1347388)
Procedure, shortened: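 Beta-lactamase reporter driven by p53 response elements in HCT-116 cells, read as the 460 nm/530 nm emission ratio after CCF4 loading, following 16 h of exposure to an 11-point series. Cell viability was measured in the same wells by CellTiter-Glo luminescence.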

[6] = Redox Reaction Profiling qHTS: Assay Interference Panel against the NCATS CANVASS Library (AID 1347401)
Procedure, shortened: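 Cell-free redox surrogate: 5 uM resazurin + 200 uM DTT, 50 mM HEPES pH 7.3/50 mM NaCl; cpds pinned, 11-pt qHTS; Ex525/Em598 read t0 and t=15 min, dark.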

[7] = OV-SAHO Cancer Cell Toxicity qHTS against the NCATS CANVASS Library (AID 1347348); further: nearly all actives have a fitted effect of over 55% in size; further: potency means the concentration at half of the fitted maximal effect
Procedure, shortened: as §1

[8] = SDT Cancer Cell Toxicity qHTS against the NCATS CANVASS Library (AID 1347365); further: nearly all actives have a fitted effect of over 60% in size; further: potency means the concentration at half of the fitted maximal effect
Procedure, shortened: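 SDT dog glioma cells (500/well) exposed to an 11-point compound series for 72 hr at 37C, 5% CO2. Cytotoxicity read as ATP content by CellTiterGlo luminescence; bortezomib titration as control.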

[9] = qHTS for Hypoxia signaling pathway (HIF-1) antagonists against the NCATS CANVASS Library (AID 1347374); further: nearly all actives have a fitted effect of over 60% in size; further: potency means the concentration at half of the fitted maximal effect;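 on activity change, negative = inhibition: HRE-bla ME-180 cells stimulated with cobalt chloride to stabilize HIF-1alpha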
Procedure, shortened: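 HRE-bla ME-180 cells in medium with 0.5% dialyzed FBS received compounds (11-point series) plus CoCl2 (60 uM addition stock) for 17 hrs at 37C. Beta-lactamase activity read with CCF4 (405 nm ex, 460/530 nm em); CellTiter-Glo viability measured in same wells.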

[10] = target: Glucocorticoid receptor (Homo sapiens) (UniProt P04150); experiment: GR-GFP Redistribution (AID 450;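 active means compounds whose dose series gives a full or clear partial fitted curve of increased nuclear translocation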; further: potency means the concentration at half of the fitted maximal effect); details: U2OS GR-GFP nuclear translocation, laser cytometry, 2 h
[11] = target: Glucocorticoid receptor (Homo sapiens) (UniProt P04150); experiment: GR-EFC Redistribution (AID 451; calls by dose curve; further: potency means the concentration at half of the fitted maximal effect); details: CHO-K1 GR-EFC translocation, beta-gal luminescence, 2 h
Procedure, shortened: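 Translocation of GR-ED fusion to nuclear EA restores b-gal, read by luminescence after 1 h room-temperature detection. Engineered CHO-K1 biosensor cells, 1,000/well, exposed 2 h at 37 C to titrations up to 46 uM final.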

[12] = target: Mitogen-activated protein kinase 10 (Mus musculus) (UniProt Q61831); experiment: JNK3 AlphaScreen Assay (AID 530; active means well fitted curve in either direction with a large enough effect, not every such curve was filed as active;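 further: kinase came from lysate of stimulated human HepG2 cells; signal reports phosphorylation of biotinylated GST-cJun 1-79 at Ser73 with 10 µM ATP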)
Procedure, shortened: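 Compound titrations were preincubated 15 minutes at room temperature with substrate, antibody and pre-activated JNK3-containing HepG2 lysate. Reactions were started with 10 uM ATP and stopped with EDTA-containing bead buffer for AlphaScreen detection.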

[13] = qHTS Assay for Lipid Storage Modulators (AID 1519; calls by dose curve); details: Drosophila S3 cells, BODIPY lipid droplet/cell ratio, laser cytometry, cells loaded with oleic acid
Procedure, shortened: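 Cells seeded at 5,000 per well were treated with compounds over a concentration series and loaded with oleic acid (400 uM, as added). Lipid droplet fluorescence (488 nm excitation, 500-530 nm channel) was read by laser-scanning cytometry and normalized to 20 uM Triacsin C.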

[14] = target: Ubiquitin carboxyl-terminal hydrolase 1 (Homo sapiens) (UniProt O94782); experiment: Inhibitors of USP1/UAF1: Pilot qHTS (AID 504865);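 further: rhodamine fluorescence freed from ubiquitin-rhodamine substrate followed over time; top concentration of the series differs between compounds; nearly all actives have a fitted effect of over 35% in size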
Procedure, shortened: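 1nM USP1/UAF1 + cpd, 15 min RT; start w/ Ub-Rho 150nM final; kinetic FL 480/540 nm, 6 reads q60 s. Buffer 50mM HEPES pH 7.8, 0.5mM EDTA, 1mM TCEP, 0.01% Tween-20, 0.1 mg/ml BSA.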

[15] = target: DNA dC->dU-editing enzyme APOBEC-3G (Homo sapiens) (UniProt Q9HC16); experiment: qHTS for inhibitors of Vif-A3G interactions: Validation (AID 588379)
Procedure, shortened: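 HeLa cells stably expressing Vif and A3G-eYFP, 700 cells/well, incubated overnight at 37 deg C, then exposed to compound overnight at 37 deg C. Inhibition of Vif-mediated degradation read as increased yellow fluorescence (Ex 488/Em 500-530) by laser-scanning cytometry.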

[16] = Primary qHTS for small molecule stabilizers of the endoplasmic reticulum resident proteome: Secreted ER Calcium Modulated Protein (SERCaMP) assay (AID 1508630)
Procedure, shortened: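 GLuc-SERCaMP-expressing SH-SY5Y cells, pretreated 16 h with compound, are challenged with thapsigargin to empty ER calcium stores; after 4 h, coelenterazine is added directly to the medium and luminescence is imaged.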

[17] = measured here: cell count channel max response
[18] = measured here: lipid channel max response

Sequence of Glucocorticoid receptor (Homo sapiens) (P04150 whole entry, looked up, the tested form may be a part): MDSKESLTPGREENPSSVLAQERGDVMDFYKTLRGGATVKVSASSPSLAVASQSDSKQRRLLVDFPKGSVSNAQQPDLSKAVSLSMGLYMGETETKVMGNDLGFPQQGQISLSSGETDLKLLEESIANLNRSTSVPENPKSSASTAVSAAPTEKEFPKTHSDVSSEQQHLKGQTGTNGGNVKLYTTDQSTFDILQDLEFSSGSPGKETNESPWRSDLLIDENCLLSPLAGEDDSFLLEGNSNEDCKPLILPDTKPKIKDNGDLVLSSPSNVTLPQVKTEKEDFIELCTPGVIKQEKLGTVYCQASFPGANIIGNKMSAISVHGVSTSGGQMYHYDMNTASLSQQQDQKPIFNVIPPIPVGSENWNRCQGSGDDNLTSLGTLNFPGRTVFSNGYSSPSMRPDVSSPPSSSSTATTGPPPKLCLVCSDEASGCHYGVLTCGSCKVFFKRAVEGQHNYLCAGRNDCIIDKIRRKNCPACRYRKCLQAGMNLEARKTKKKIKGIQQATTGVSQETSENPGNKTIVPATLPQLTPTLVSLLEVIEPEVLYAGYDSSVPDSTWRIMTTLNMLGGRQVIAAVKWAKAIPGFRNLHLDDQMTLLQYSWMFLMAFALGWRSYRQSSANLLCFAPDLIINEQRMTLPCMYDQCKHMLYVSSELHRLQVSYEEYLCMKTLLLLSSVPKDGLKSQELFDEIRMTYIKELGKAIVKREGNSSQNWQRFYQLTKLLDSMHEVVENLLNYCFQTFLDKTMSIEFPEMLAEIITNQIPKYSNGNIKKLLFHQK
Sequence of DNA dC->dU-editing enzyme APOBEC-3G (Homo sapiens) (Q9HC16 whole entry, looked up): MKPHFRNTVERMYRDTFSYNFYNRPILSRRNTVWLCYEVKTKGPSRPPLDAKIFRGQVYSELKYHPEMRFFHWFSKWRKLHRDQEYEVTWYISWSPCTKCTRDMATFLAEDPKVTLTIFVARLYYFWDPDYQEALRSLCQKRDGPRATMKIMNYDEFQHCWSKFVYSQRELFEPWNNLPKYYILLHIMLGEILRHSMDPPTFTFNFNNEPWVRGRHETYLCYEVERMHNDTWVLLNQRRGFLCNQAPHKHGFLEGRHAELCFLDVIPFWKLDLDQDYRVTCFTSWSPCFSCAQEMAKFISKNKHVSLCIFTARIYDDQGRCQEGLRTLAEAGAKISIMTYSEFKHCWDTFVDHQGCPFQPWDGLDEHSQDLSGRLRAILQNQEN
Sequence of Ubiquitin carboxyl-terminal hydrolase 1 (Homo sapiens) (O94782 whole entry, looked up): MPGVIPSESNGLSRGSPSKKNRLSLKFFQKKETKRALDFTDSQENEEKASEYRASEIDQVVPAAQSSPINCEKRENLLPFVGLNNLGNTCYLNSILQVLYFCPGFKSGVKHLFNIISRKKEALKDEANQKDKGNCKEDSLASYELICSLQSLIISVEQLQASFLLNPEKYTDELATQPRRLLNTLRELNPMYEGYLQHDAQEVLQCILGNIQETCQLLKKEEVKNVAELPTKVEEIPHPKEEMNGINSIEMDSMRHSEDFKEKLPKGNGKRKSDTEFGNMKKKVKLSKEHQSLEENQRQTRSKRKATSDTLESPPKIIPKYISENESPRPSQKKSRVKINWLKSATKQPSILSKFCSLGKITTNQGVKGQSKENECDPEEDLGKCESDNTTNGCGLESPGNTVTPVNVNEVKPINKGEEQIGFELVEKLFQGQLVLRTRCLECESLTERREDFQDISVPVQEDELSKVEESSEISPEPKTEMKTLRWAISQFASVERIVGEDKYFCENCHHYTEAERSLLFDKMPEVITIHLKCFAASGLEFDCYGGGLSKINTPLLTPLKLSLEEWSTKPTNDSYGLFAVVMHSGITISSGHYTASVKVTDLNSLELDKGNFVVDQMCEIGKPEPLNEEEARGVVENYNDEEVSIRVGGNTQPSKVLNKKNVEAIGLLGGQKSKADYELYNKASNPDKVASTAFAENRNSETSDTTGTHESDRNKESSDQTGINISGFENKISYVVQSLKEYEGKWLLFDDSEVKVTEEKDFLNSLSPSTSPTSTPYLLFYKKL

Compound: CN1CC[C@]2(c3cccc4c3N[C@@H]3N(C)CC[C@]43[C@@]34CCN(C)[C@@H]3Nc3ccccc34)c3ccccc3N[C@H]12
- Potency [1]: 18.8 µM (active)
- Potency [2]: 7.43 µM (active)
- Potency [3]: inactive
- Potency [4]: 1.49 µM (active)
- Potency [5]: inactive
- Potency [6]: inactive

Compound: CC1=CC2=C[C@H](C)C[C@@]23OC(=C(C)C3=O)CC(C)(C)/C=C/C1=O
- Potency [7]: 2.11 µM (active)
- Potency [2]: 0.526 µM (active)
- Potency [8]: 0.662 µM (active)
- Potency [9]: 0.265 µM (active)
- Potency [4]: 2.36 µM (active)
- Potency [5]: inactive
- Potency [6]: inactive

Compound: CCCCCC[C@H](CCCCC[C@@H](O)C(N)=O)OC(=O)[C@@H]1CC=CN1C(=O)c1ccccc1O
- Potency [1]: 6.66 µM (active)
- Potency [2]: inactive
- Potency [3]: inactive
- Potency [9]: inactive
- Potency [5]: inactive

Compound: COc1ccc(/C=C2\COc3cc(O)ccc3C2=O)cc1
- Potency [1]: inactive
- Potency [3]: inactive
- Potency [6]: inactive

Compound: CC1(C)CC[C@]2(C(=O)O)CC[C@]3(C)C(=CC[C@@H]4[C@@]5(C)C[C@@H](O)[C@H](O)C(C)(C)[C@@H]5CC[C@]43C)[C@@H]2C1
- Potency [1]: 11.8 µM (active)
- Potency [3]: inactive
- Potency [8]: inactive

Compound: C/C=C1/CC[C@@H]2c3[nH]c4ccccc4c3CCN2C1
- Potency [7]: inactive
- Potency [3]: inactive
- Potency [9]: inactive
- Potency [5]: inactive
- Potency [6]: inactive

Compound: C=C1C[C@@]23C=CC(=O)[C@@](C)(CCCC(C)C(=O)O)[C@@H]2C[C@@H]1CC3 (some centres not stated)
- Potency [1]: inactive
- Potency [2]: inactive
- Potency [3]: inactive
- Potency [9]: inactive
- Potency [4]: inactive
- Potency [5]: inactive

Compound: CCCCCCC[C@@H](C/C=C/CCC(=O)NCCc1c[nH]c2ccccc12)OC
- Potency [7]: inactive
- Potency [9]: inactive
- Potency [5]: inactive

Compound: N[C@H](C(=O)O)c1nn[nH]n1
- Potency [10]: > 46 µM (inactive)
- Potency [11]: > 46 µM (inactive)
- Potency [12]: inactive
- activity change, negative = inhibition ([13]; at 57.5 µM (top of the series)): 1.12% (inactive)
- max response [13, 17]: -0.925%
- max response [13, 18]: -0.771%
- Potency [14]: inactive
- Potency [15]: inactive

Compound: COc1cc2c(cc1OC)C(c1ccc(N)cc1)=NNC(=O)C2
- Potency [10]: > 46 µM (inactive)
- Potency [11]: > 46 µM (inactive)
- Potency [12]: inactive
- Potency [15]: inactive
- Potency [16]: inactive

Compound: CC(C)SC(=N)N
- Potency [10]: > 46 µM (inactive)
- Potency [11]: > 46 µM (inactive)
- Potency [12]: inactive
- activity change, negative = inhibition ([13]; at 57.5 µM (top of the series)): -0.874% (inactive)
- max response [13, 17]: 1.11%
- max response [13, 18]: -3.81%
- Potency [14]: inactive
- Potency [15]: inactive
- Potency [16]: inactive

Compound: O=C1C=CC(=O)C2=C1C1c3ccccc3C2c2ccccc21
- Potency [16]: inactive

Compound: Cn1cnc2nc(NCCO)nc(NCc3ccccc3)c21
- Potency [16]: inactive

Compound: C[C@@](N)(C(=O)O)c1ccc(S(=O)(=O)O)cc1
- Potency [10]: > 46 µM (inactive)
- Potency [11]: > 46 µM (inactive)
- Potency [12]: inactive
- activity change, negative = inhibition ([13]; at 57.5 µM (top of the series)): -0.133% (inactive)
- max response [13, 17]: 9.59%
- max response [13, 18]: 13.8%
- Potency [14]: inactive
- Potency [15]: inactive
- Potency [16]: inactive

Compound: CCCN=C(N)NCCC[C@H](N)C(=O)O
- Potency [10]: > 46 µM (inactive)
- Potency [11]: > 46 µM (inactive)
- Potency [12]: inactive
- activity change, negative = inhibition ([13]; at 57.5 µM (top of the series)): -1.86% (inactive)
- max response [13, 17]: -18.5%
- max response [13, 18]: -20.5%
- Potency [14]: inactive
- Potency [15]: inactive
- Potency [16]: inactive

Compound: CCC(=O)O[C@H](CC(=O)O)C[N+](C)(C)C
- Potency [10]: > 46 µM (inactive)
- Potency [11]: > 46 µM (inactive)
- Potency [12]: inactive
- activity change, negative = inhibition ([13]; at 57.5 µM (top of the series)): 3.1% (inactive)
- max response [13, 17]: -8.23%
- max response [13, 18]: -5.22%
- Potency [14]: inactive
- Potency [15]: inactive
- Potency [16]: inactive

Compound: Cc1ccc(S(=O)(=O)NCc2ccccc2)cc1
- Potency [10]: > 46 µM (inactive)
- Potency [11]: > 46 µM (inactive)
- Potency [15]: inactive

Compound: Cc1cc(C(=O)O)ccc1[C@H](N)C(=O)O
- Potency [10]: > 46 µM (inactive)
- Potency [12]: inactive
- Potency [14]: inactive
- Potency [15]: inactive
- Potency [16]: inactive

Compound: CCCCC/C=C/C=C1/C(=O)C=C[C@@H]1C/C=C\CCCC(=O)O
- activity change, negative = inhibition [16]: -9.18% [at 3.88 µM] (inactive)

Compound: C[C@@H](CCc1ccc(O)cc1)NCCc1ccc(O)c(O)c1
- Potency [10]: > 46 µM (inactive) and > 20.6 µM (inactive)
- Potency [11]: > 46 µM (inactive) and > 20.6 µM (inactive)
- Potency [12]: inactive
- activity change, negative = inhibition ([13]; at 25.7 µM (top of the series)): 0.472% (inactive)
- max response [13, 17]: 1.22%
- max response [13, 18]: 2.79%
- Potency [14]: inactive
- Potency [15]: inactive
- Potency [16]: inactive
